Bioassay records deposited in PubChem by The Scripps Research Institute Molecular Screening Center.
GalR3 antagonist: GalR3 antagonists in HEK293 cells, primary screen, cell-based, fluorescence readout; Galanin receptor type 3 (Homo sapiens), O60755; HEK293 GalR3-CNG cAMP membrane potential fluorescence; galR3 body fused to GalR1 C-terminus; inhibition, % at 3 µM; 360,000 tested, 0.44% active;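 active = inhibition above the screen-wide average plus 3 SD, cut at about 13% in these data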;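 also: forskolin and galanin both at EC90 stimulate the cells; cAMP rise reported by CNG channel membrane potential dye signal; 0% = forskolin plus galanin with DMSO and 100% = forskolin alone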
COUP-TFII inh: NR2F2 transcriptional activity inhibitors, primary screen, cell-based, luciferase reporter, HEK293T, luminescence | HEK293T NGFI-A luciferase reporter | AID 686940, 2013 | 370,000 tested, 0.7% active | inhibition, % at 8.6 µM;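 active = inhibition above a per-plate cutoff, mean inhibition of test wells between control levels plus 3 SD, cut at about 38% in these data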;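 also: cells cotransfected with COUP-TFII expression vector driving the NGFI-A reporter; 0% = median of COUP-TF2 test wells and 100% = reporter-only cells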
SRC2 inh: inhibition of GAL4-SRC2 driven luciferase reporter, primary screen, SRC2 inhibitor project, cell-based, luminescence; Nuclear receptor coactivator 2 (Homo sapiens), Q15596; HEK293 GAL4-SRC2 luciferase reporter; inhibition, % at 9 µM; 370,000 tested, 0.17% active; AID 651957, 2012;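 active = inhibition above the mean inhibition of all tested compounds plus 3 SD, set per campaign, cut at about 52% in these data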;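 also: 0% = DMSO treated cells and 100% = cells given Gossypol at 36 µM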
NCOA3 inh: SRC3 coactivator transcriptional activity inhibitors, primary screen, cell-based, luminescence. HEK293 GAL4-SRC3 luciferase reporter. AID 588352, 2011. Nuclear receptor coactivator 3 (Homo sapiens), Q9Y6Q9. 360,000 tested, 0.17% active. inhibition, % at 3.6 µM;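 active = inhibition above a per-campaign cutoff, the mean of all compounds plus 3 SD, cut at about 60% in these data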;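 also: 0% = DMSO-treated cells and 100% = gossypol-treated cells at 36 µM; higher means less SRC3-driven luciferase light from the GAL4 reporter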
NCOA1 inh: SRC1 coactivator transcriptional activity inhibitors, primary screen, cell-based, luminescence; AID 588354, 2011; Nuclear receptor coactivator 1 (Homo sapiens), Q15788; inhibition, % at 3.6 µM; 360,000 tested, 0.12% active; HEK293 GAL4-SRC1 luciferase reporter;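 active = inhibition above the campaign mean plus 3 SD, with each screening campaign given its own cutoff, cut at about 60% in these data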;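 also: 0% = DMSO treated cells and 100% = gossypol at 36 µM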
Target sequence (Q15788 whole entry, looked up, the tested form may be a part): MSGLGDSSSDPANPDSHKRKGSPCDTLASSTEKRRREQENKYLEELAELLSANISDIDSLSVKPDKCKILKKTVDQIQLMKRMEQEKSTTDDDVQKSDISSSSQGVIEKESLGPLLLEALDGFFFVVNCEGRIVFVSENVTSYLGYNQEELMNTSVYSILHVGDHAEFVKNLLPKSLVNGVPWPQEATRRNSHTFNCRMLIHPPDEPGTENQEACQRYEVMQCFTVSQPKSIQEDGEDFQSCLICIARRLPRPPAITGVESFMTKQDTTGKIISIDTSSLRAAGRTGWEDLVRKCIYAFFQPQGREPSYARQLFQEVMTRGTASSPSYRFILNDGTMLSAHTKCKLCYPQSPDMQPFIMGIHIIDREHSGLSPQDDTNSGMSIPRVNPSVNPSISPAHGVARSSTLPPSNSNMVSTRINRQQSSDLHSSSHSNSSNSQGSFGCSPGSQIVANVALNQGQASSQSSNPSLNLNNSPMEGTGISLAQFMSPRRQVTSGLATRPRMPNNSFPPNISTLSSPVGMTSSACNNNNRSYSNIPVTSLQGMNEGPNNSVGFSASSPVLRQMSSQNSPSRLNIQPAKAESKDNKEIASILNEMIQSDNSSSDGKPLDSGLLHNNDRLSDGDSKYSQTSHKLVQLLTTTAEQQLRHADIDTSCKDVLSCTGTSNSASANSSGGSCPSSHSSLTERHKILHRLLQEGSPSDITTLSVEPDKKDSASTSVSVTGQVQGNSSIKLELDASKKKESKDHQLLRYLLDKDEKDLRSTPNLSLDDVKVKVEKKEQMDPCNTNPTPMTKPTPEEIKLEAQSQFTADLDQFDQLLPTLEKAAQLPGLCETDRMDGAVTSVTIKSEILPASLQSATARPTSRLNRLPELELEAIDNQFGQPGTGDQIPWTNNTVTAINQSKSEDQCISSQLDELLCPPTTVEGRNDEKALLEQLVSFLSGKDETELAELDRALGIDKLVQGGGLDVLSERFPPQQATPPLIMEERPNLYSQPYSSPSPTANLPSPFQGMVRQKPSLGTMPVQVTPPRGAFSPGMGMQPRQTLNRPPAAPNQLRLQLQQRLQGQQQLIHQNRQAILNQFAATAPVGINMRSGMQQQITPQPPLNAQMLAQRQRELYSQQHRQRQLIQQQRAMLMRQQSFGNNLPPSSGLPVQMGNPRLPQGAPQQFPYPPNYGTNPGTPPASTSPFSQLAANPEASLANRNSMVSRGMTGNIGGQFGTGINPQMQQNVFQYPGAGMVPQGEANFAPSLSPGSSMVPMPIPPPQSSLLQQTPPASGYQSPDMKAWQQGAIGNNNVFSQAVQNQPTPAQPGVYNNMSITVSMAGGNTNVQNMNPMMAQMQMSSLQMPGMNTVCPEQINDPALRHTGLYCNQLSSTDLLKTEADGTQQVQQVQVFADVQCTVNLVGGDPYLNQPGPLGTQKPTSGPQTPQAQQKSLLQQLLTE
NR5A2 inv ag: LRH-1 (NR5A2) inverse agonists, primary screen, cell-based, luminescence, HEK293T, StAR-luciferase reporter; inhibition, % at 3.6 µM; LRH-1 transfected, 24 h; Nuclear receptor subfamily 5 group A member 2 (Homo sapiens), O00482; 360,000 tested, 0.13% active;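 active = inhibition above the mean inhibition of all tested compounds plus 3 SD, cut at about 73% in these data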;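 also: 0% = DMSO wells and 100% = reporter-only cells lacking LRH-1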
VP16 Luc counter: Gal4-VP16 luciferase reporter inhibitors, counter-screen for COUP-TFII antagonist project, cell-based, luminescence, HEK293; 2,500 tested, 25% active; AID 687007, 2013; inhibition, % at 8.5 µM; shares compounds with COUP-TFII inh; in the data active = inhibition above about 13%
COUP-TFII conf: NR2F2 transcriptional activity inhibitors, confirmation, cell-based, luciferase reporter, HEK293, triplicate; shares compounds with COUP-TFII inh; HEK293 NGFI-A luciferase reporter, luminescence; inhibition, % at 8.5 µM; 2,500 tested, 45% active;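 active = mean inhibition over three repeats above a set limit taken from the earlier primary screen, cut at about 38% in these data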;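 also: 100% = cells given the luciferase reporter alone without the COUP-TF2 vector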
* marks the source's active call; other numbers are inactive results; nt = no result shown. Only some compounds are listed: those with a hit (about 1.1% of all), similar ones and a draw of the others.

SMILES | GalR3 antagonist | COUP-TFII inh | SRC2 inh | NCOA3 inh | NCOA1 inh | NR5A2 inv ag | VP16 Luc counter | COUP-TFII conf
Cn1nnnc1SCc1nc2scc(-c3ccc(Cl)cc3)c2c(=O)[nH]1 | -6.0 | 46.3* | -4.5 | 10.3 | 14.1 | 18.2 | -8.8 | 14.6
O=C(c1ccccc1)c1ccc(OCC(O)CN2CCN(S(=O)(=O)N3CCCCC3)CC2)cc1 (stereo not drawn) | -7.5 | 41.7* | 21.9 | 2.7 | 14.0 | 26.3 | -5.6 | 7.1
COc1cccc(NC(=O)CSc2nnc(-c3cc(C)n(-c4ccccc4)c3C)o2)c1 | -0.1 | 68.0* | 40.2 | 48.6 | 43.1 | 58.7 | 30.1* | 69.9*
CCc1nc2c(OCC(=O)C(C)(C)C)cccn2c1N(C)C(=O)COc1ccccc1 | -5.7 | 9.8 | 15.4 | 17.6 | 3.3 | -1.8 | nt | nt
O=C(CCCOc1ccccc1)Nc1cccnc1 | -5.0 | -11.3 | 2.5 | 5.7 | -4.5 | -13.5 | nt | nt
CC(COc1ccccc1C#N)CN1CCC(C(O)(c2ccccc2)c2ccccc2)CC1 (stereo not drawn) | nt | 1.2 | 7.1 | nt | nt | nt | nt | nt
COc1ccccc1N1CCN(C(=O)c2sc3nc(-c4ccc(F)cc4)cn3c2C)CC1 | nt | 51.9* | 17.4 | 17.9 | 7.6 | -3.3 | 1.5 | 30.3
COc1ccc(S(=O)(=O)NCc2ccc(C(=O)N3CCN(Cc4ccccc4)CC3)cc2)cc1 | 0.1 | 18.0 | 27.3 | 4.2 | 9.9 | 5.9 | nt | nt
CC(C)(Oc1ccc(Cl)cc1)C(=O)Nc1ccc2oc(=O)ccc2c1 | -4.3 | -6.4 | -7.8 | -27.7 | -12.1 | 12.4 | nt | nt
Cc1ccc2nc(C3CCCN(C(=S)Nc4cccc(C)c4C)C3)[nH]c2c1 (stereo not drawn) | -0.9 | -7.4 | 2.9 | 19.6 | -5.7 | -26.2 | nt | nt
CN(C)S(=O)(=O)c1ccc(C(=O)Nc2nc(-c3cccs3)cs2)cc1 | -4.6 | 53.6* | 17.5 | 24.9 | 8.8 | 21.9 | -5.2 | 25.9
Nc1nc2ccccc2cc1C(=O)NCc1ccc(Cl)cc1Cl | nt | nt | nt | nt | nt | 23.9 | nt | nt
CC(C)CC(O)(CC(C)C)c1cn(C(=O)N(c2ccccc2)c2ccccc2)nn1 | nt | -1.6 | nt | nt | nt | nt | nt | nt
COCCn1c(C)cc(C2=NNC(=Nc3ccccc3F)SC2)c1C | -5.1 | 90.0* | 84.1* | 85.0* | 83.8* | 87.1* | 35.7* | 80.5*
C=CCN(c1ccccc1OC)S(=O)(=O)c1ccc(Cl)c(C(=O)Nc2ccc(N3CCOCC3)cc2)c1 | -6.4 | 42.5* | 2.5 | 28.4 | 15.4 | 21.1 | 4.5 | 24.6
CCOc1ccc(-n2c(-c3ccccc3)c[n+]3c2CCC3)cc1 | -3.6 | 55.1* | 17.4 | 26.4 | 9.1 | 35.9 | -4.4 | 30.5
CC(=O)Nc1cc(-c2cccc(NS(C)(=O)=O)c2)cn2c(-c3cccc(C(C)=O)c3)cnc12 | -5.9 | -11.6 | -15.9 | 12.8 | -21.9 | 38.3 | nt | nt
COc1ccc(-c2c[n+]3c(n2-c2ccccc2)CCCCC3)cc1 | -2.4 | 32.6 | 10.0 | 33.4 | 36.0 | 39.9 | nt | nt
Clc1ccc(CN2CCN(N=Cc3ccncc3)CC2)cc1 | nt | 49.7* | 32.9 | nt | nt | nt | 12.7 | 34.7
CC[n+]1ccccc1/C=C1\Sc2ccc(C)cc2N1C | -12.3 | 60.6* | 2.9 | 39.3 | 39.2 | 51.2 | 8.9 | 58.8*
COCCNC(=O)C1CCCN(Cc2ccc(C)cc2)CC1 (stereo not drawn) | -1.5 | 7.2 | -9.3 | -6.4 | -6.2 | -6.4 | nt | nt
Cc1ccc(CNC(=O)O[C@H]2CC[C@@]34CCCN3C(=O)CCC[C@H]4[C@H]2C)cc1 | nt | -2.7 | nt | nt | nt | nt | nt | nt
